Experimental data as given in PubChem BioAssay (Tox21).
Records with an inconclusive call do not appear. Activity calls are given as the source filed them. Unless noted, the call rests on the fitted dose curve; in most records, active means well fitted curve in the direction sought with a large enough effect in the repeat runs; inconclusive means weak or mixed curves; inactive means no such curve, though single readings can be large; an effect the other way counts as inactive or inconclusive.

Assays:
[1] = A CellTox Green Cytotoxicity Assay to monitor cytotoxicity in HepG2 cells - 0 hour (AID 1224882); further: nearly all actives have a fitted effect of over 35% in size
Procedure, shortened: (§1)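 Nonlytic assay: viable cells exclude the dye, so fluorescence scales with cell death. HepG2 at 600 cells/well, compounds added after 5 h, signal read across 40 h.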

[2] = A CellTox Green Cytotoxicity Assay to monitor cytotoxicity in HepG2 cells - 32 hour (AID 1224883); further: nearly all actives have a fitted effect of over 50% in size; further: potency means the concentration at half of the fitted maximal effect
Procedure, shortened: as §1

[3] = A CellTox Green Cytotoxicity Assay to monitor cytotoxicity in HEK293 cells - 8 hour (AID 1224884); further: nearly all actives have a fitted effect of over 35% in size; further: potency means the concentration at half of the fitted maximal effect
Procedure, shortened: (§2)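 Seeding of HEK293 cells together with cytotoxicity dye preceded a 5 h incubation at 37 C/5% CO2. Test compounds in DMSO were then added and fluorescence monitored across 40 h.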

[4] = qHTS RealTime-Glo MT Cell Viability Assay in HepG2 cells - 16 hour (AID 1224885); further: nearly all actives have a fitted effect of over 50% in size; further: potency means the concentration at half of the fitted maximal effect
Procedure, shortened: (§3)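 Luminescence read-out: viable HepG2 cells reduce a prosubstrate to a NanoLuc substrate, giving a signal proportional to live cell number. Reads taken at 0, 8, 16, 24, 32 and 40 h of compound exposure at 37 C.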

[5] = qHTS RealTime-Glo MT Cell Viability Assay in HEK293 cells - 24 hour (AID 1224886); further: nearly all actives have a fitted effect of over 50% in size; further: potency means the concentration at half of the fitted maximal effect; on activity change, negative = cytotoxicity: top concentration of the series differs between compounds
Procedure, shortened: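 Nonlytic real-time viability readout: viable cells convert prosubstrate to NanoLuc substrate, giving luminescence proportional to live cell number. HEK293, 600 cells/well, compound added after 5 h, continuous culture at 37 C.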

[6] = qHTS RealTime-Glo MT Cell Viability Assay in HEK293 cells - 8 hour (AID 1224887); further: nearly all actives have a fitted effect of over 50% in size; further: potency means the concentration at half of the fitted maximal effect; on activity change, negative = cytotoxicity: top concentration of the series differs between compounds
Procedure, shortened: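 Tox21 screen in HEK293 using RealTime-Glo MT chemistry, with cells and reagent co-dispensed. Luminescence proportional to viable cell number was captured at intervals during 40 h compound exposure at 37 C.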

[7] = qHTS RealTime-Glo MT Cell Viability Assay in HepG2 cells - 0 hour (AID 1224889); further: nearly all actives have a fitted effect of over 50% in size
Procedure, shortened: as §3

[8] = A CellTox Green Cytotoxicity Assay to monitor cytotoxicity in HepG2 cells - 8 hour (AID 1224890); further: nearly all actives have a fitted effect of over 45% in size; further: potency means the concentration at half of the fitted maximal effect
Procedure, shortened: as §1

[9] = qHTS assay to identify small molecule antagonists of the estrogen receptor alpha (ER-alpha) signaling pathway using the BG1 cell line in the presence of 0.1 nM 17-beta-estradiol - cell viability counter screen (AID 1259241); further: nearly all actives have a fitted effect of over 40% in size; further: potency means the concentration at half of the fitted maximal effect
Procedure, shortened: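 VM7Luc4E2 cells (endogenous ER-alpha, 4×ERE-luciferase), hormone-starved 5 days in charcoal-stripped FBS, were treated with compounds plus 0.1 nM 17beta-estradiol for 22 hr at 37C; viability read in same wells as CellTiter-Fluor live-cell protease fluorescence.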

[10] = qHTS assay to identify small molecule HDAC inhibitors (AID 1259364);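 further: wild-type HCT-116 cells with endogenous class I/II HDAC activity; top concentration of the series differs between compounds; nearly all actives have a fitted effect of over 45% in size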
Procedure, shortened: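 Relative class I and II HDAC activity is taken from the luminogenic signal in HCT-116 cells, with compound exposure 2 hr and reagent development 30 min at room temperature.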

[11] = qHTS assay to identify small molecule HDAC inhibitors - cell viability counter screen (AID 1259365); further: nearly all actives have a fitted effect of over 50% in size; further: potency means the concentration at half of the fitted maximal effect; on activity change, negative = cytotoxicity: series mostly up to about 92 µM
Procedure, shortened: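 Wild-type HCT-116 cells were seeded at 1,500 per well, incubated overnight at 37 C, then exposed to compounds in DMSO for 2hr. Viability was read by CellTiter-Glo luminescence after 30min at room temperature.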

[12] = qHTS assay to identify small molecule antagonists of the sonic hedgehog signaling (Shh) pathway - cell viability counter screen (AID 1259367); further: nearly all actives have a fitted effect of over 55% in size; further: potency means the concentration at half of the fitted maximal effect
Procedure, shortened: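 NIH/3T3-derived Gli1-Luc reporter cells, 2,000/well, plated 4 hr before compound addition, then stimulated with conditioned medium for 24 hr at 37C. Viability measured in the same wells by CellTiter-Fluor fluorescence, reagent added at 23 hr for 1 hr.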

[13] = qHTS assay to identify small molecule agonists of the sonic hedgehog signaling (Shh) pathway (AID 1259368; calls by dose curve; further: series mostly up to about 92 µM; nearly all actives have a fitted effect of over 15% in size)
Procedure, shortened: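 Mouse fibroblast (NIH/3T3) reporter cells with stably integrated Gli1-Luc were treated 24 hr with compound; firefly luciferase luminescence served as the read-out.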

[14] = A CellTox Green Cytotoxicity Assay to monitor cytotoxicity in HEK293 cells - 16 hour (AID 1224888); further: nearly all actives have a fitted effect of over 35% in size; further: potency means the concentration at half of the fitted maximal effect
Procedure, shortened: as §2

[15] = target: Estrogen receptor (Homo sapiens) (UniProt P03372); test: qHTS assay to identify small molecule antagonists of the estrogen receptor alpha (ER-alpha) signaling pathway using the BG1 cell line in the presence of 0.1 nM 17-beta-estradiol (AID 1259244); further: nearly all actives have a fitted effect of over 50% in size; further: potency means the concentration at half of the fitted maximal effect
Procedure, shortened: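 VM7Luc4E2; 4xERE-luciferase; 0.1 nM E2 final; 22 h co-incubation, 37C; ONE-Glo luminescence after 30 min at room temperature.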

[16] = qHTS assay to identify small molecule agonists of the sonic hedgehog signaling (Shh) pathway - cell viability counter screen (AID 1259366); further: nearly all actives have a fitted effect of over 50% in size; further: potency means the concentration at half of the fitted maximal effect
Procedure, shortened: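 NIH/3T3-derived 3T3 Gli1-Luc cells (stable Gli1-responsive firefly luciferase reporter) were seeded, rested 4 hr at 37 C/5% CO2, then exposed to compounds in DMSO for 24 hr; viability was read by CellTiter-Fluor fluorescence in the same wells.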

[17] = qHTS assay to identify small molecule phospholipidosis (PLD) inducers (AID 1259344; active means well fitted curve in the direction sought with a large enough effect; an effect the other way counts as inactive or inconclusive)
Procedure, shortened: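 HepG2 cells, 900/well, treated with compound plus LipidTOX Red for 24 h at 37 C; amiodarone positive and DMSO negative controls. Fixed with paraformaldehyde/Hoechst, then high-content imaging scored LipidTOX pit count and integrated intensity per well and per cell.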

[18] = qHTS assay to identify small molecule antagonists of the androgen receptor (AR) signaling pathway using the MDA cell line in the presence of 0.5 nM R1881 - cell viability counter screen (AID 1259242); further: nearly all actives have a fitted effect of over 45% in size; further: potency means the concentration at half of the fitted maximal effect
Procedure, shortened: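 R1881 at 0.5 nM final stimulated MDA-kb2 cells during 16 hr compound treatment at 37C. Cytotoxicity read: CellTiter-Fluor fluorescence after 30 min.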

[19] = target: Androgen receptor (Homo sapiens) (UniProt P10275); test: qHTS assay to identify small molecule antagonists of the androgen receptor (AR) signaling pathway using the MDA cell line in the presence of 0.5 nM R1881 (AID 1259243); further: nearly all actives have a fitted effect of over 50% in size; further: potency means the concentration at half of the fitted maximal effect
Procedure, shortened: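 We exposed MDA-kb2 cells to compounds under 0.5 nM R1881 stimulation for 16 hr at 37C and quantified MMTV-driven luciferase by luminescence.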
On the % scale 0 is the no-effect control and ±100 the full control effect.

Sequence of Estrogen receptor (Homo sapiens) (P03372 whole entry, looked up): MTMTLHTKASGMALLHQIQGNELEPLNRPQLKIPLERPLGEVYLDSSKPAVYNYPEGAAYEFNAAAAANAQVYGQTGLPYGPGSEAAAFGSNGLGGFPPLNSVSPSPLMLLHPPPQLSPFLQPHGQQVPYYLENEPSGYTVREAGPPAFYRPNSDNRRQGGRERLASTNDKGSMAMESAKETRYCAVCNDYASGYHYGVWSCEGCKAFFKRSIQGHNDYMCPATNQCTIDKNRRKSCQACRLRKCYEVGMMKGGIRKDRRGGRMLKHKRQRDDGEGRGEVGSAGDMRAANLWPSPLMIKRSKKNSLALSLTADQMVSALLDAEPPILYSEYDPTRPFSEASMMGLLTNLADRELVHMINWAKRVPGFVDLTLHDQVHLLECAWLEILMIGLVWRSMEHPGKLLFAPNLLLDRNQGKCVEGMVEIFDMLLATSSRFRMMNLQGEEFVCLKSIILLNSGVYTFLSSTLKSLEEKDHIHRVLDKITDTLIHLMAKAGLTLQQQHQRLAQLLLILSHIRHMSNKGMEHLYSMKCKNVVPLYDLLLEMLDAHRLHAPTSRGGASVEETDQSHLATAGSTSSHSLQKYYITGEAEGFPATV
Sequence of Androgen receptor (Homo sapiens) (P10275 whole entry, looked up): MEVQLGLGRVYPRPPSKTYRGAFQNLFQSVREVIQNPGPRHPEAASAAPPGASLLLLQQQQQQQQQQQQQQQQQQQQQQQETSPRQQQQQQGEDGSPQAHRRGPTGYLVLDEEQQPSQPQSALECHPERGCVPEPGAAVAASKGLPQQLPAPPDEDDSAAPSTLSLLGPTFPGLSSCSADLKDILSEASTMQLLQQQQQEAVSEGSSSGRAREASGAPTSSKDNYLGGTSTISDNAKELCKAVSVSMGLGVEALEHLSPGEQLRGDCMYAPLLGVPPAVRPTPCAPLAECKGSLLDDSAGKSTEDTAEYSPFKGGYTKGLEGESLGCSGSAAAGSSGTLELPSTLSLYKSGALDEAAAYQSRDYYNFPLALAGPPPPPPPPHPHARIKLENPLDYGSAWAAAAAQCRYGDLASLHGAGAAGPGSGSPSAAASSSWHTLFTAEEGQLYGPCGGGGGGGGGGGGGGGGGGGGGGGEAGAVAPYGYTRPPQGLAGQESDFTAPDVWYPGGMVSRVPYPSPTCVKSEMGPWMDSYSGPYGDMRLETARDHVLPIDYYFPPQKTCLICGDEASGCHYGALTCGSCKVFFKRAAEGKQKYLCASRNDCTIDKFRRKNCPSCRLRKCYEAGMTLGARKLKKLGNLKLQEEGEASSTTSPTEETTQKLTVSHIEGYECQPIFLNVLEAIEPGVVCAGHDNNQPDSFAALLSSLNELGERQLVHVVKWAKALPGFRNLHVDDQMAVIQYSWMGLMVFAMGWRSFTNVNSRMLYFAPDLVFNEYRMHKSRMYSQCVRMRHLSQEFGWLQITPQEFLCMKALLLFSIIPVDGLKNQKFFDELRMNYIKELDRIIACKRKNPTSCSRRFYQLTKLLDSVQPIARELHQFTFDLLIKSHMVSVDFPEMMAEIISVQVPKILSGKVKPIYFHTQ

COc1cccc(N)c1
inactive: Potency [1] | Potency [2] | Potency [3] | Potency [4] | Potency [5] | Potency [6] | Potency [7] | Potency [8] | Potency [9] | Potency [10] | Potency [11] | Potency [12] | Potency [13]

CCCCCCCC[N+](CCCCCCCC)(CCCCCCCC)CCCCCCCC
active: Potency [2] 21.8 µM | Potency [3] 24.5 µM | Potency [4] 24.5 µM | Potency [5] 6.15 µM | Potency [6] 12.3 µM | Potency [14] 21.8 µM | Potency [8] 34.6 µM | Potency [9] 61 µM | Potency [15] 2.16 µM | Potency [11] 61 µM | Potency [16] 17.2 µM | Potency [12] 27.3 µM
inactive: Potency [1] | Potency [10] | Potency [13]

CCc1cc(SCc2sc(-c3ccc(C(F)(F)F)cc3)nc2CN2CCN(c3ccc(OC)cc3)CC2)ccc1OCC(=O)O
active: Potency [5] 21.9 µM | Potency [11] 24.3 µM
inactive: Potency [1] | Potency [2] | Potency [3] | Potency [7] | Potency [8] | Potency [9] | Potency [10] | Potency [12] | Potency [13]

Cc1cc(=O)oc2cc(N(C)C)ccc12
inactive: Potency [1] | Potency [2] | Potency [3] | Potency [6] | Potency [14] | Potency [7] | Potency [8] | Potency [10] | Potency [11] | Potency [13]

O=C(Oc1cccc2cccnc12)c1ccccc1
inactive: Potency [1] | Potency [3] | Potency [4] | Potency [6] | Potency [14] | Potency [7] | Potency [8] | Potency [9] | Potency [17] | Potency [11] | Potency [13]
active: Potency [2] 0.338 µM | Potency [16] 1.5 µM

CC(=O)OCC(C)OC(C)=O (stereo unspecified)
inactive: Potency [1] | Potency [2] | Potency [3] | Potency [4] | Potency [6] | Potency [14] | Potency [7] | Potency [8] | Potency [9] | Potency [15] | Potency [10] | Potency [11] | Potency [16] | Potency [12] | Potency [13]

Cc1[nH]nc2c1N=C(c1ccccc1Cl)c1cc([N+](=O)[O-])ccc1N2
active: Potency [9] 27.3 µM | Potency [18] 27.3 µM | Potency [16] 13.7 µM | Potency [12] 8.63 µM
inactive: Potency [1] | Potency [2] | Potency [3] | Potency [4] | Potency [6] | Potency [14] | Potency [7] | Potency [8] | Potency [11] | Potency [13]

C/C(=C(/OCCOc1ccc(Cl)cc1)c1ccc(Cl)cc1Cl)n1ccnc1
inactive: Potency [1] | Potency [2] | Potency [3] | Potency [4] | Potency [14] | Potency [7] | Potency [8] | Potency [9] | Potency [18] | Potency [10] | Potency [11] | Potency [16] | Potency [12]

ON=C1CCCC1
active: Potency [5] 22.6 µM | Potency [19] 63.3 µM
inactive: Potency [1] | Potency [2] | Potency [3] | Potency [4] | Potency [14] | Potency [7] | Potency [8] | Potency [9] | Potency [18] | Potency [11] | Potency [16] | Potency [12] | Potency [13]

O=C(OC[C@H]1O[C@@H](OC(=O)c2cc(O)c(O)c(OC(=O)c3cc(O)c(O)c(O)c3)c2)[C@H](OC(=O)c2cc(O)c(O)c(OC(=O)c3cc(O)c(O)c(O)c3)c2)[C@@H](OC(=O)c2cc(O)c(O)c(OC(=O)c3cc(O)c(O)c(O)c3)c2)[C@@H]1OC(=O)c1cc(O)c(O)c(OC(=O)c2cc(O)c(O)c(O)c2)c1)c1cc(O)c(O)c(OC(=O)c2cc(O)c(O)c(O)c2)c1
inactive: cytotoxicity [1] -19.7% [at 15.8 µM] | cytotoxicity increase [2] -61.4% [at 15.8 µM] | cytotoxicity increase [3] -34.5% [at 15.8 µM] | activity change, negative = cytotoxicity [6] -15.8% [at 15.8 µM] | activity change [14] -38.7% [at 15.8 µM, hits give high values] | activity change, negative = cytotoxicity [7] -17.5% [at 15.8 µM] | cytotoxicity increase [8] -46.2% [at 15.8 µM] | viability change, negative = cytotoxic [18] -18.2% [at 19 µM] | Potency [17] | activity change, negative = inhibition [10] 4.81% [at 19 µM] | activity change, negative = cytotoxicity [11] -4.93% [at 19 µM] | activity change [13] -2.95% [at 18.9 µM, hits give high values]
active: Potency [16] 11.7 µM | Potency [12] 6.57 µM

C=C(C)C(=O)OCC[N+](C)(C)C
inactive: Potency [1] | Potency [2] | Potency [4] | Potency [5] | Potency [6] | Potency [14] | Potency [7] | Potency [8] | Potency [9] | Potency [18] | Potency [11] | Potency [13]
active: Potency [19] 30.5 µM

CN(C)C(=O)C1(N2CCCCC2)CCN(CC[C@@]2(c3ccc(Cl)c(Cl)c3)CN(C(=O)c3ccccc3)CCO2)CC1
inactive: Potency [1] | Potency [7] | Potency [10] | Potency [11] | Potency [13]
active: Potency [2] 18.2 µM | Potency [4] 36.3 µM | Potency [5] 11.5 µM | Potency [6] 16.2 µM | Potency [14] 45.8 µM | Potency [8] 45.8 µM | Potency [9] 64.1 µM | Potency [18] 50.9 µM | Potency [19] 28.6 µM | Potency [15] 57.1 µM | Potency [16] 16.1 µM | Potency [12] 50.9 µM

O=C(Nc1cccc(Cl)c1)OCC#CCCl
active: Potency [5] 49 µM | Potency [6] 43.6 µM | Potency [9] 61.1 µM | Potency [18] 61.1 µM | Potency [16] 27.3 µM | Potency [12] 24.3 µM
inactive: Potency [1] | Potency [3] | Potency [14] | Potency [7] | Potency [8] | Potency [10] | Potency [11] | Potency [13]

NC(=O)C1(N2CCCCC2)CCN(CCCN2c3ccccc3CCc3ccc(Cl)cc32)CC1
inactive: Potency [1] | Potency [7] | Potency [9] | Potency [11] | Potency [13]
active: Potency [2] 23.9 µM | Potency [5] 21.3 µM | Potency [6] 23.9 µM | Potency [18] 26.6 µM | Potency [16] 23.7 µM | Potency [12] 29.8 µM

Cc1cc(O)c(Cl)c(C)c1Cl
inactive: Potency [1] | Potency [4] | Potency [5] | Potency [6] | Potency [7] | Potency [9] | Potency [18] | Potency [19] | Potency [15] | Potency [11] | Potency [13]
active: Potency [2] 54.9 µM | Potency [12] 24.3 µM
